# Pf growth 48h = inhibits P. falciparum growth in the first generation, 48 h; 5.9% of 310,000 active; P. falciparum luciferase growth in erythrocytes, 48 h; Potency, µM (highest dose often 28.7 µM), inactives show at the highest dose activity change, negative = inhibition, actives largely listed as inhibitors; further: on the % scale 0 is the no-effect control and ±100 the full control effect
#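 First compound was added to culture medium, then infected red cells at 0.1% parasitemia and 2% hematocrit (final). After incubation at 37 C under 5% CO2, luciferase detection reagent was dispensed and light output recorded.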
# SARS PLP yeast = inhibitors of SARS-CoV papain-like protease in yeast; S. cerevisiae expressing SARS-CoV PLpro, growth rescue; Potency, µM (top dose mostly 32.9 µM), inactives show top-dose activity, positive = growth rescue, hits mostly activators; 0.19% of 330,000 active; calls by dose curve; further: 0% is about no effect; nearly all actives have a fitted effect of over 55% in size
# NS1 inh = inhibitors of influenza NS1 protein function | Potency, µM (top dose mostly 46.1 µM), for inactives: at the top dose activity, positive = more growth | 0.4% of 270,000 active | AID 2326; calls by dose curve; further: actives are rising curves; nearly all actives have a fitted effect of over 50% in size
#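 Read-out: OD600 growth recovery of NS1-expressing budding yeast. Cells grown overnight at 30C in -URA glucose medium, washed, resuspended and diluted 1:100 in 2% galactose assay medium, pH 6.0. Same strain lacking NS1 served as positive control.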
# RE007 growth inh = less growth of the S. pombe RE007 Vpr strain; S. pombe RE007 Vpr strain, BacTiter-Glo ATP luminescence, 24 h; Potency, µM (top dose mostly 92.2 µM), inactives show at the top dose activity change, negative = less growth, actives largely listed as inhibitors; 0.21% of 360,000 active; active means well fitted falling curve with a large enough effect; inconclusive means small, poorly fitted or top-dose-only effect; inactive means no such curve, though single readings can be large or run the other way; further: on the % scale 0 is the no-effect control and ±100 the full control effect; nearly all actives have a fitted effect of over 50% in size
#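 Fission yeast RE007 carrying one integrated HIV-1 vpr copy, seeded at OD 0.01 in PMG+AL medium with 23 nL pinned compound. Grown 24 h at 30 degrees; viability read by BacTiter-Glo luminescence after 5 min.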
# Pf growth 96h = P. falciparum growth inhibition at 96 hour, primary screen for plastid delayed-death inhibitors; Potency, µM (highest dose often 28.7 µM), inactives show top-dose activity change, negative = inhibition, hits mostly inhibitors; P. falciparum luciferase reporter growth, 96 h; AID 504834; 6.9% of 320,000 active; further: on the % scale 0 is the no-effect control and ±100 the full control effect
#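 Delayed-death screen, second-generation endpoint: infected erythrocytes, 2% hematocrit, 0.05% parasitemia final; 96 hours at 37 C, 5% CO2; luciferase detection reagent; luminescence decrease equals reduced growth.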
# * marks the source's active call; other numbers are inactive results; ? = inconclusive; / = no result given; ! = not confirmed by another sample; [ ] = dose if it differs, or a comment. Shown are actives, neighbours in structure and some others; about 9.5% of the full set was active somewhere. Unless noted, the call rests on the fitted dose curve; in most records, active means well fitted inhibition curve with a large enough effect; inconclusive means small, poorly fitted or top-dose-only effect, or another doubt; inactive means no such curve, though single readings can be large or run the other way. Potency means the concentration at half of the fitted maximal effect.
SMILES,Pf growth 48h,SARS PLP yeast,NS1 inh,RE007 growth inh,Pf growth 96h
COc1ccc(C2CC(=O)C(C(c3ccc(O)cc3)C3C(=O)CC(c4ccc(OC)cc4)CC3=O)C(=O)C2)cc1 (stereo unspecified),?,6%,?,/,?
CCc1ccc(CN2C(=O)c3ccccc3C2C(=O)NC(C)CC)cc1 (stereo unspecified),-1%[0.00184 µM],3%,9%,14%,-7%
C=CCNC(=S)N/N=C/c1cn(C)c2ccccc12,8.3µM*,13%,?,3%,?
COc1ccc(C=C2C(=O)c3ccccc3C2=O)cc1O,2%,-3%,/,?,12µM*
Cc1ccc(NC(=O)C2CCCCC2C(=O)O)cc1C (stereo unspecified),0%,0%,-1%,-11%,1%
COC(=O)c1cc(S(=O)(=O)NCCc2sccc2C)c[nH]1,-12%,/,5%,14%,?
O=C(O)Cc1ccc(O)c(F)c1,-5%,-2%,7%,4%[18.4 µM],-7%
Cc1cc(-c2nn(-c3ccccc3F)cc2CN2CCCC(CO)C2)c(C)s1 (stereo unspecified),22%,-1%,1%,-15%,2.3µM*
COc1cc(/C=C(\C#N)c2nc3ccccc3[nH]2)c([N+](=O)[O-])cc1OCc1ccccc1,2.6µM*,-7%,20%,-2%,13%
C=CCNc1nc(NCc2ccccc2)c(C#N)c2c1CN(C)CC2,?,-3%,-7%,5%,27%
C=C[C@@H]1c2ccccc2N(S(=O)(=O)c2ccc(C)cc2)[C@H](c2ccccc2)C1(C#N)C#N,3.7µM*,1%,/,-4%,?
O=C(O)Cn1c(=O)c(-c2ccccc2)nc2ccccc21,13%,2%,18%,14%,7.4µM*
CC(C)C[C@H](NC(=O)c1nc[nH]c1C(=O)N[C@@H](CC(C)C)C(=O)OC(C)(C)C)C(=O)OC(C)(C)C,6.6µM*,-4%,-7%,15%,8.3µM*
CCOc1ccc(CN(C)C(=O)CN2C(=O)NC(c3ccccc3)(c3ccccc3)C2=O)cc1,13µM*,-2%,/,3%,?
CCN(CC)c1ccc(CNCCc2ccccc2F)cc1,-11%,0%,-3%,13%,9.3µM*
Cc1c(C(=O)N2CCN(CC(=O)Nc3ccccc3Cl)CC2)oc2ccc(Br)cc12,?,-5%,/,-5%,?
CCC(=O)N1CC2(CC(c3cccc(NC(=O)COc4ccc(Cl)cc4)c3)=NO2)C[C@@H]1C(N)=O (stereo partly specified),?,1%,-6%,/,?
CN1CC=C2C(C#N)=C(N)C(C#N)(C#N)[C@H](c3cccs3)[C@H]2C1,-10%,-11%,10%,-2%,-25%
CCOC(=O)c1ccccc1NC(=S)N1CCC(C)CC1,?,0%,-10%,6%,0%
CCn1c(N)[n+](CC(=O)Nc2ccc(SC(F)F)cc2)c2ccccc21,8.3µM*,-1%,0%,-4%,2.9µM*
O=C(NCC1CCCO1)c1cc(Br)c(Br)s1 (stereo unspecified),-2%,1%,-14%,5%,7%
NS(=O)(=O)c1ccc(CCNS(=O)(=O)Cc2ccc(Cl)cc2)cc1,10%,2%,0%,-15%,13µM*
C/C(=N\NC(=O)C(O)c1ccccc1)c1ccc(Br)s1 (stereo unspecified),-12%,1%,1%,2%,-3%
NS(=O)(=O)c1ccc(NC(=S)NNC(=O)CCC(=O)Nc2ccccc2Cl)cc1,11%,-4%,3%,11%,18%
O=C(O[C@@H]1OC2COC(=O)c3cc(O)c(O)c(O)c3-c3c(cc(O)c(O)c3O)C(=O)O[C@@H]([C@H]1O)[C@@H]2O)c1cc(O)c(O)c(O)c1,-11%,13µM*,16%,3%,-102%
SMILES,Pf growth 48h,SARS PLP yeast,NS1 inh,RE007 growth inh,Pf growth 96h
COC(=O)c1ccc(CN2C(=O)C(C)N(C(=O)c3c(F)cccc3F)c3ccccc32)cc1 (stereo unspecified),?,-3%,-6%,-6%,?
CC(OC(=O)C1CCN(c2ccc(C(F)(F)F)cn2)CC1)C(=O)Nc1ccc(S(N)(=O)=O)cc1 (stereo unspecified),?,-3%,-18%,-2%,13µM*
COc1ccccc1NS(=O)(=O)c1ccc(C)c(C(N)=O)c1,16%,1%,8%,17%,5.2µM*
COCCN(C(=O)Cc1cccs1)C(C(=O)NCc1ccc(OC)cc1)c1ccc(C(C)C)cc1 (stereo unspecified),2.1µM*,-17%,-18%,10%,2.9µM*
COc1ccc(-n2c(COc3cccc4ccccc34)nnc2SCC(=O)NCc2ccco2)cc1,2.9µM*,1%,?,5%,-23%
COc1ccc(OCC(=O)NCCCCCCNC(=O)COc2ccc(OC)cc2)cc1,-14%,8%,10%,11%,2.9µM*
CC(C)Cn1nc(C(=O)NCc2ccccc2CN2CCCC2)c2ccccc2c1=O,?,-1%,/,9%,?
CC(=O)Nc1nc2n(n1)C(c1ccc(F)cc1)C=C(c1ccccc1)N2 (stereo unspecified),?,3%,-1%,-5%,45%
CCOc1cc(C(=O)Nc2cccc3ncccc23)cc(OCC)c1OCC,/,0%,3%,-6%,15µM*
N#Cc1cc(C(=O)c2cc(Cl)ccc2O)cn(-c2ccccc2)c1=O,9.3µM*,7%,-14%,14%,1.9µM*
C[C@@H]1C(=O)O[C@H]2C[C@@]34[C@H]5C[C@@H](C(C)(C)C)[C@]36[C@@H](OC(=O)[C@@H]6O)O[C@@]4(C(=O)O5)[C@]21O,19%,3%,2%,0%,26%
COc1ccc(CCN2CC(C(=O)N(C)CC(=O)Nc3ccc(Cl)c(C(F)(F)F)c3)CC2=O)cc1OC (stereo unspecified),?,-2%,/,-7%,?
COc1ccc(-c2nnc(SC(C)C(=O)Nc3ccc4c(c3)OCCO4)o2)cc1 (stereo unspecified),63%,-3%,-2%,-9%,12µM*
O=C(Nc1cccc(Cl)c1)c1ccccc1NC(=O)C1CCCCC1C(=O)O (stereo unspecified),37%,2%,4%,2%,9%
CC1=C(C(=O)Nc2ccccc2)C(c2ccccn2)n2nc(CCCO)nc2N1 (stereo unspecified),27%,3%,1%,-7%,-11%
COc1ccc2c(c1)C(=O)N1[C@H]3c4cc(C)ccc4OC[C@@H]3[C@H](c3ccccc3)[C@]1(C)C(=O)N2,9.3µM*,3%,/,10%,?
O=C1C(Cl)=C(NC2CCCCC2)C(=O)N1c1ccc(Cl)cc1,?,-4%,0%,1%,9.3µM*
O=C(O)C1C2C=CC(C2)C1C(=O)Nc1ccc2c(c1)OCCO2 (stereo unspecified),31%,-2%,4%,1%,/
O=C(NC(=S)Nc1ccccc1O)c1cncc(Br)c1,/,/,/,-15%,/
COc1cccc(C(=O)NCC(=O)N/N=C/c2ccc3c(c2)OCO3)c1,42%,-1%,2%,-5%,?
CCCC(=O)NC(c1ccc(N(C)C)cc1)c1c(O)ccc2ccccc12 (stereo unspecified),?,1%,1%,-6%,12µM*
Cc1cc(NC(=O)C(C)SCC(=O)Nc2cc(C(F)(F)F)ccc2N2CCCCC2)no1 (stereo unspecified),?,-9%,/,-10%,12µM*
CN(CC(=O)Nc1ncn[nH]1)S(=O)(=O)c1cc(Cl)ccc1Cl,10µM*,-5%,-1%,-14%,-2%
Cc1ccc(C)c(C(=O)CN2C(=O)NC3(CCc4ccccc43)C2=O)c1 (stereo unspecified),?,0%,/,4%,15µM*

# Source: PubChem BioAssay (National Center for Advancing Translational Sciences (NCATS))
